Pyk2 oligo antag: antagonists of Pyk2 self-association, primary screen, Q293 cells, FERM NanoBiT luminescence, HTS | hits give low values | AID 1347419, 2020 | z-score (the deposit names both 25 µM and 10 µM) | hit rate 0.83% among 99,000;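 active = Z-score of -3 or lower, scaled per plate to the spread of control and sample wells; inactive = z-score above -3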;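 also: negative z-score means lost luminescence so less FERM oligomerization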
Cav32 inh: Cav3.2 calcium influx blockers – cell-based, Fluo-4 calcium fluorescence, FDSS, MLSMR library, primary screen; Voltage-dependent T-type calcium channel subunit alpha-1H (Homo sapiens), O95180; B-score at 10 µM; hit rate 4% among 100,000; AID 449739, 2010; Cav3.2-expressing cells; hits give low values;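 active = single-dose well whose peak fluorescence ratio is a statistical outlier from its plate by either plate-standardised score or position-corrected B-score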
CYP2C19 activ: human CYP2C19 activators, primary screen, biochemical, luminescence; Cytochrome P450 2C19 (Homo sapiens), P33261; 96,000 tested, under 10 active; activation factor at 5 µM; recombinant CYP2C19, luciferin-H EGE luminescence; hits give high values; 0 = fully inhibited enzyme, 1 = untreated enzyme;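 active = activation factor of at least 2 at 5 µM in the primary screen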;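 also: 0 = wells with 2.5 mM tranylcypromine and 1 = vehicle-only wells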
CYP2C19 inh: blockers of cytochrome P450 2C19 activity – biochemical, luminescence, ADME assay, primary screen. hit rate 21% among 96,000. inhibition, % at 5 µM. P33261. CYP2C19 Supersomes, luciferin-H EGE luminescence, 30 min;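 active = CYP2C19 inhibition above a set limit at 5 µM in the primary screen, cut at about 50% in these data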;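 also: plate controls were negative control wells for no effect and 2.5 mM tranylcypromine positive control for full effect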
CYP2C9 inh: blockers of cytochrome P450 2C9 activity – biochemical, luminescence, ADME assay, primary screen; P11712; CYP2C9 Supersomes, luciferin-H conversion; inhibition, % at 5 µM; hit rate 20% among 96,000; AID 777, 2007;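 active = blocking of liver enzyme CYP2C9 beyond about 50% at 5 µM, limit read from the data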
Target sequence (P11712 whole entry, looked up): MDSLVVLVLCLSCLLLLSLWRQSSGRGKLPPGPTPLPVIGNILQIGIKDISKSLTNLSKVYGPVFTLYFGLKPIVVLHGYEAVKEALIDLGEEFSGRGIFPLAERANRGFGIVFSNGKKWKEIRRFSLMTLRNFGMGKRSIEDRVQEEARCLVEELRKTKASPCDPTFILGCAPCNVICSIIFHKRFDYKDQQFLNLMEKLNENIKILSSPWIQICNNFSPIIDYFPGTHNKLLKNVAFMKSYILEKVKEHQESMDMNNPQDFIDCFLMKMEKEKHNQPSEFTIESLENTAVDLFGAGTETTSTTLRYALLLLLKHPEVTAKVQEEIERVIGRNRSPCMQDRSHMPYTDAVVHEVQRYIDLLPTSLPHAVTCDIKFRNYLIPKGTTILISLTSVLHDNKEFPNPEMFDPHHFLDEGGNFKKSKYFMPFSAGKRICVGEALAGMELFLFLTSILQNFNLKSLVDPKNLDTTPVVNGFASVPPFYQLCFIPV
CYP2C9 activ: human CYP2C9 activators, primary screen, biochemical, luminescence; activation factor at 5 µM; hit rate 1.4% among 96,000; recombinant CYP2C9, luciferin-H conversion; hits give high values; factor 1 = untreated enzyme, 0 = blocked;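 active = activation factor of 2 or more for CYP2C9 at a 5 µM dose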;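 also: 0 = sulfaphenazole-blocked wells and 1 = vehicle-only wells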
An asterisk follows results filed as active; · = no result shown. A selection: hits, their analogues and other compounds. The true share with any hit is near 27%.

SMILES	Pyk2 oligo antag	Cav32 inh	CYP2C19 activ	CYP2C19 inh	CYP2C9 inh	CYP2C9 activ
CN(C)c1ccc(C(=S)N2CCN(c3ccccc3)CC2)cc1	0.09	-3.6	0.5	49	14	0.9
COc1cc(CN/C(C)=C(\C#N)C(N)=O)cc(OC)c1OC	-0.38	0.032	0.3	67*	51*	0.5
CC1(C)NC(=O)N(CCCOc2ccc(Br)cc2Cl)C1=O	-0.38	-1.1	0.1	92*	51*	0.5
COc1ccccc1-c1noc(CCC(=O)Nc2cccc(C)c2)n1	-0.18	-1.7	0.3	74*	42	0.6
CCCCCn1c(N2CCN(c3cccc(Cl)c3)CC2)nc2c1c(=O)[nH]c(=O)n2C	0.39	-5.4*	0.2	82*	96*	0
CCOC(=O)N1CCC(N2Cc3cccc(C(=O)N4CCN(C5CCCCC5)CC4)c3C2=O)CC1	·	0.45	0.6	40	78*	0.2
CCOC(=O)c1[nH]c(C)c(C(=O)NCCN2CCOCC2)c1C	·	0.07	1.2	-16	-17	1.2
Cc1occc1C(=O)N1CCN(c2ccccc2)CC1	0	·	·	·	·	·
CC1CCCCN1c1nc(-c2ccncc2)nc2ccccc12 (configuration not stated)	-1.2	-3	0.1	91*	78*	0.2
C=C(C)Cn1c(COc2ccccc2)nnc1SCC(=O)O	0.35	0.24	1	2	7	0.9
O=c1c2ccccc2nnn1CSc1nnc2sc3ccccc3n12	·	·	0.8	20	-74	1.7
O=c1[nH]c2cnccc2n1-c1ccccc1	-0.53	-0.34	1.2	-19	-8	1.1
CCOC(=O)N1CCN(C(=O)c2ccc3c(c2)NC(=O)C(N2CCOCC2)S3)CC1 (configuration not stated)	0.12	·	0.8	15	7	0.9
CC(=O)c1c(C)[nH]c(C(=O)OCC(=O)NCCc2ccc(Cl)cc2)c1C	-0.16	-3	0.1	87*	87*	0.1
CCc1nnc(NC(=O)C2CCCN2S(=O)(=O)c2ccc(F)cc2)s1 (configuration not stated)	2.3	1.5	0.2	76*	86*	0.1
CCn1c(=O)cc(SCC(=O)Nc2cccc(SC)c2)c2ccccc21	-1.8	-0.44	0.9	9	-39	1.4
COc1ccc(C(=O)NCc2nnc(SCC(=O)Nc3cccc(C(F)(F)F)c3)o2)cc1OC	-0.74	-0.4	0.5	54*	-18	1.2
Fc1ccccc1COc1cccc(/C=N/n2cnnc2)c1	0.75	-0.062	0	99*	68*	0.3
C=CCn1c(Cc2cccs2)nnc1SCC(=O)c1ccc2ccccc2c1	0.14	0.19	0.4	55*	27	0.7
COc1ccc2c(CN(C)c3ccccc3)cc(=O)oc2c1	2.4	-2.2	0	97*	36	0.6
O=C1CCc2cc(S(=O)(=O)NC(Cc3ccccc3)C(=O)NC3CCCCC3)ccc2N1 (configuration not stated)	·	·	0.7	29	22	0.8
COc1ccc(OC)c(NC(=O)CSc2nnc(C)n2Cc2ccccc2)c1	0.27	1.2	0.1	87*	29	0.7
CCN(CC)S(=O)(=O)c1cccc2cccnc12	-0.02	0.29	0.7	34	-379	4.8*
CC1(c2nnc(Cc3ccccc3)o2)CC(c2ccc(F)cc2)=NO1 (configuration not stated)	·	0.21	·	·	·	·
COC(=O)c1ccccc1NC(=O)C1CC(c2ccccc2O)=NO1 (configuration not stated)	-2.5	0.083	0.9	9	-20	1.2
SMILES	Pyk2 oligo antag	Cav32 inh	CYP2C19 activ	CYP2C19 inh	CYP2C9 inh	CYP2C9 activ
O=C(NCc1ccco1)C12CN(Cc3ccccc3)CC1C(c1ccc([N+](=O)[O-])cc1)=NO2 (configuration not stated)	·	-2.7	0.8	18	18	0.8
CC(C)Oc1ccc(C(CC(=O)NCc2ccco2)c2ccccc2)cc1 (configuration not stated)	-2.5	-3.9*	0.4	61*	68*	0.3
O=C(CN1CCC(C(=O)c2ccc(F)cc2)CC1)Nc1ccc(F)cc1	1.3	-5.4*	·	·	·	·
N#Cc1ccccc1NC(=O)c1ccc(-c2ccccc2Cl)o1	1.4	-0.19	1.1	-6	-17	1.2
O=C(O)C(Cc1ccccc1)N1C(=O)/C(=C/c2cccc3ccccc23)SC1=S (configuration not stated)	·	-3	0.9	12	72*	0.3
COc1cccc(C(=O)N(Cc2ccccc2)Cc2cc3cc4c(cc3[nH]c2=O)OCCO4)c1	-3.3*	-0.67	1	-4	12	0.9
CCNC(=O)C(=O)NCCc1ccc(Cl)cc1	2.1	0.65	0.4	59*	9	0.9
Cc1ccccc1N1CCN(c2ncnc3scc(-c4cccs4)c23)CC1	-2.4	·	0.7	28	48	0.5
Cc1cc2c(C)nc(Cc3ccccc3)nc2o1	-0.14	0.9	0.3	74*	9	0.9
Cc1ccccc1N1C(=O)C(Oc2ccc(Cl)cc2)C1CNC(C)(C)C (configuration not stated)	-1.1	·	·	·	·	·
COc1ccc(-c2noc(-c3ccco3)n2)cc1OC	-0.79	0.36	1	4	7	0.9
Nc1nc(N)c2[nH]cnc2n1	·	-0.078	·	·	·	·
CC(C)(C)NC(=O)Cn1c(-c2nonc2N)nc2ccccc21	-1.1	1	0.4	62*	76*	0.2
COC(=O)c1sccc1NC(=S)N1CC(C)CC(C)C1 (configuration not stated)	1.5	-1.4	0.2	83*	70*	0.3
COC(=O)C(O)(CC(=O)Nc1cccc(SC)c1)C(F)(F)F (configuration not stated)	0.27	-2	0.7	32	11	0.9
Cn1c(SCCOc2ccccc2Cl)nnc1-c1ccncc1	0.84	-0.7	0	97*	62*	0.4
O=C(CSc1ncnc2scc(-c3ccc(Cl)cc3)c12)NCc1ccc2c(c1)OCO2	0.09	-0.69	·	·	·	·
Cc1cc(C)n(CC(O)Cn2c3ccc(Cl)cc3c3cc(Cl)ccc32)c(=O)n1 (configuration not stated)	-1.4	-1.3	0.4	58*	95*	0.1
CC(C)(C)[C@H]1C=C(C(=O)NCc2ccccc2)O[C@@H](OCCCCO)C1	·	0.7	·	·	·	·
COc1ccc(CNC(=O)CSc2nnc(Cn3nnc4ccccc43)n2C)cc1	1.3	-0.29	0.8	18	2	1
COC(C(=O)NC1CCCCCCC1)c1ccccc1 (configuration not stated)	-0.53	·	·	·	·	·
O=C1c2ccccc2C(=O)C12Cc1ccccc1N1CCN(c3ccccc3)CC12 (configuration not stated)	0.91	-3.3	0.4	56*	76*	0.2
